Only some compounds are listed: those with a hit (about 2.1% of all), similar ones and a draw of the others.
KLF5 inh: inhibitors of KLF5 expression | 290,000 compounds, 0.23% hits | DLD-1 KLF5 promoter-luciferase reporter, luminescence | AID 1700 | inhibition, % at 5 µM;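 active = inhibition above a per-plate limit of that plate's mean compound inhibition plus 3 SD, cut at about 60% in these data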;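 also: 0% = DMSO wells and 100% = LY294002 at 200 µM; higher means less KLF5 promoter-driven luciferase light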
Ba/F3 V617F tox: loss of viability in JAK2V617F-driven Ba/F3 cells | Ba/F3 EpoR-JAK2V617F viability, ATP luminescence | inhibition, % at 5.6 µM | 220,000 compounds, 1.1% hits | AID 1446;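 active = inhibition above the campaign mean plus 3 SD over all tested compounds, cut at about 24% in these data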;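 also: cytokine-independent growth of Ba/F3 cells driven by EpoR plus mutant JAK2; 0% = DMSO-treated cells and 100% = JAK inhibitor I control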
aSyn UTR inh: MLPCN primary screen, SNCA 5' untranslated region; inhibition, % (tested at 7.5 µM); 300,000 compounds, 0.82% hits; alpha-synuclein 5'UTR reporter, inhibitor activity; AID 1813; in the data active = inhibition above about 60%;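 also: H4 neuroglioblastoma cells stably carrying SNCA 5'UTR luciferase fusion; 0% = DMSO wells and 100% = positive control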
BaF3 parental: counter-screen for JAK2V617F inhibitors: parental Ba/F3 viability inhibitors | CellTiter-Glo ATP luminescence | inhibition, % at 5.6 µM | 220,000 compounds, 1.1% hits;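 active = inhibition above a per-campaign cutoff, the mean inhibition of all tested compounds plus 3 SD, cut at about 27% in these data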;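 also: 0% = DMSO wells and 100% = JAK Inhibitor I control wells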
IEC-6 tox: counter-screen for KLF5 inhibitors: cytotoxicity in IEC-6 cells. IEC-6 cytotoxicity, luminescence viability. inhibition, % at 5 µM. 290,000 compounds, 0.78% hits. AID 1825; in the data active = inhibition above about 22%;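 also: 0% = plate median of test compound wells and 100% = cytotoxic reference compound wells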
APP 5UTR inh: APP translation inhibition. SH-SY5Y APP 5'UTR-luciferase reporter, luminescence. inhibition, % at 2 µM. 190,000 compounds, 0.82% hits;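 active = inhibition above a set limit, derived from the sample mean plus 3 SD, cut at about 45% in these data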
BaF3 parental 2: parental Ba/F3 viability inhibition for JAK2V617F counter-screen | shares compounds with Ba/F3 V617F tox | CellTiter-Glo luminescence; cells kept alive by added IL-3 | inhibition, % at 5.6 µM | 580 compounds, 31% hits;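 active = cell growth inhibition above the hit limit set in the earlier mutant JAK2 cell screen, cut at about 27% in these data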;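 also: plate controls were DMSO-treated cells for no effect and JAK Inhibitor I control wells for full effect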
JAK2V617F confrm: confirmation: loss of viability in JAK2V617F-dependent Ba/F3 cells | shares compounds with Ba/F3 V617F tox | Ba/F3 EpoR-JAK2V617F viability, CellTiter-Glo luminescence | inhibition, % at 5.6 µM | 580 compounds, 66% hits | AID 1521;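 active = mean inhibition above the hit cutoff derived in the earlier primary screen, cut at about 25% in these data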;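 also: 0% = DMSO-treated cells and 100% = JAK inhibitor I control wells; higher means lower luminescence from reduced cell ATP and viability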
* hit, by the source's call.

Results for CCOC(=O)c1c(NC(=O)C(C)N2CCN(C(=O)c3ccco3)CC2)sc2c1CCCC2 (centres undefined) ?
KLF5 inh: 3.7; Ba/F3 V617F tox: 27.9*; aSyn UTR inh: 42.9; BaF3 parental: 4.1; IEC-6 tox: -4.4; APP 5UTR inh: -1.0; BaF3 parental 2: -5.2; JAK2V617F confrm: -11.4

Results for O=C(O)/C=C\C(=O)Nc1ccccc1C#Cc1ccc(Br)cc1 ?
KLF5 inh: -134.2; Ba/F3 V617F tox: 35.8*; aSyn UTR inh: -290.4; BaF3 parental: 22.9; IEC-6 tox: 9.4; APP 5UTR inh: -157.8; BaF3 parental 2: 1.3; JAK2V617F confrm: 14.6

What do the screens show for `Cn1ccc(C(=O)NC(=S)Nc2ccc([N+](=O)[O-])cc2O)n1`?
KLF5 inh: -179.5; IEC-6 tox: 7.2

Results for CCOc1ccccc1N1CCN(CC(=O)NC(C)c2ccccc2)CC1 (centres undefined) ?
KLF5 inh: -9.2; aSyn UTR inh: 6.0; IEC-6 tox: 3.7

Results for O=c1c2c(nc3c(-c4cccc5ccccc45)c[nH]n13)CCC2 ?
KLF5 inh: -17.0; Ba/F3 V617F tox: 2.3; aSyn UTR inh: -16.8; BaF3 parental: 6.0; IEC-6 tox: -3.2; APP 5UTR inh: 9.1

What do the screens show for `Nc1nc(=S)c2ncn(C3OC(CO)C(O)C3O)c2[nH]1` (centres undefined)?
KLF5 inh: -26.8; Ba/F3 V617F tox: 45.0*; aSyn UTR inh: 18.3; BaF3 parental: 25.0; IEC-6 tox: 10.3; BaF3 parental 2: 7.0; JAK2V617F confrm: 29.6*

What do the screens show for `CN1CCN(C(=S)Nc2ccc(Cl)cc2)CC1`?
KLF5 inh: -32.9; Ba/F3 V617F tox: 27.0*; aSyn UTR inh: -6.5; BaF3 parental: 14.2; IEC-6 tox: -7.8; APP 5UTR inh: -16.1; BaF3 parental 2: 22.7; JAK2V617F confrm: 45.8*

How did CCOc1ccc(C(=O)C(CN2CCOCC2)c2ccccc2)cc1 (centres undefined) do in these assays?
KLF5 inh: -10.8; Ba/F3 V617F tox: 59.1*; aSyn UTR inh: -22.7; BaF3 parental: 8.2; IEC-6 tox: 2.9; APP 5UTR inh: 67.3*; BaF3 parental 2: 19.0; JAK2V617F confrm: 98.2*

Results for CCCNC(=O)c1ccc2snnc2c1 ?
KLF5 inh: -49.4; Ba/F3 V617F tox: -2.1; aSyn UTR inh: 12.0; BaF3 parental: -1.1; IEC-6 tox: -9.9; APP 5UTR inh: -29.4

What do the screens show for `Cc1cccc(C)c1OCc1cc(C(=O)NCC2CC2)no1`?
KLF5 inh: -28.5; aSyn UTR inh: -35.7; IEC-6 tox: -4.0

What do the screens show for `COC(=O)c1[nH]c2c(c1C)C(=O)CC(c1ccc(OC)cc1)C2` (centres undefined)?
KLF5 inh: 1.4; aSyn UTR inh: -9.2; IEC-6 tox: -3.7

How did CCc1ccc(OCCCOc2ccc(C=O)cc2)cc1 do in these assays?
KLF5 inh: -47.9; Ba/F3 V617F tox: 0.8; aSyn UTR inh: 3.6; BaF3 parental: 101.9*; IEC-6 tox: -5.4; APP 5UTR inh: 7.9

How did CC(C)Cc1ccccc1S(N)(=O)=O do in these assays?
KLF5 inh: -19.8; aSyn UTR inh: -17.5; IEC-6 tox: 4.1

How did COC(=O)c1cn(NC(=O)c2cc([N+](=O)[O-])ccc2F)c(=O)c2ccccc12 do in these assays?
KLF5 inh: 31.6; Ba/F3 V617F tox: 35.7*; aSyn UTR inh: 2.7; BaF3 parental: 23.5; IEC-6 tox: 6.0; APP 5UTR inh: 23.1; BaF3 parental 2: 41.5*; JAK2V617F confrm: 96.7*

How did COc1cc(/C=C2/SC(=S)N(CC(=O)NC(C)(C)C)C2=O)cc(OC)c1OC do in these assays?
KLF5 inh: -21.9; Ba/F3 V617F tox: 2.0; aSyn UTR inh: 4.9; BaF3 parental: 4.8; IEC-6 tox: -1.4; APP 5UTR inh: 3.8

What do the screens show for `CNC(=O)c1nnsc1S(=O)c1ccc(Cl)cc1` (centres undefined)?
KLF5 inh: 8.0; Ba/F3 V617F tox: 43.6*; aSyn UTR inh: -48.9; BaF3 parental: 3.0; IEC-6 tox: 3.9; APP 5UTR inh: 86.5*; BaF3 parental 2: 8.0; JAK2V617F confrm: 70.1*

Results for CCOc1ccccc1NC(=O)NCc1ccc2c(c1)OCO2 ?
KLF5 inh: -14.7; aSyn UTR inh: 3.7; IEC-6 tox: 0.8

Results for OC1(c2ccc(Cl)c(Cl)c2)C[n+]2ccccc2N1Cc1ccccc1 (centres undefined) ?
KLF5 inh: -10.3; Ba/F3 V617F tox: 34.4*; aSyn UTR inh: 6.0; BaF3 parental: 2.9; IEC-6 tox: 0.1; BaF3 parental 2: 11.9; JAK2V617F confrm: 47.7*

What do the screens show for `Cc1ccc(C=Nc2ccccc2C(N)=O)cc1`?
KLF5 inh: 12.6; Ba/F3 V617F tox: 41.9*; aSyn UTR inh: -109.2; BaF3 parental: 21.9; IEC-6 tox: 16.4; APP 5UTR inh: 17.4; BaF3 parental 2: 36.7*; JAK2V617F confrm: 77.7*

How did CN(C)CCC#CC(O)(c1ccccc1)c1ccccc1 do in these assays?
KLF5 inh: -14.6; Ba/F3 V617F tox: 0.0; aSyn UTR inh: -9.5; BaF3 parental: 9.0; IEC-6 tox: -8.1; APP 5UTR inh: 2.4

What do the screens show for `CCCCNC(=S)N=Nc1c(O)n(Cc2ccccc2)c2ccccc12`?
KLF5 inh: -7.0; Ba/F3 V617F tox: 4.2; aSyn UTR inh: 4.3; BaF3 parental: 6.6; IEC-6 tox: 0.2; APP 5UTR inh: -12.3

How did CCOC(=O)N1CCN(C(=O)c2cc(-c3ccc(OCC)cc3)nc3ccccc23)CC1 do in these assays?
KLF5 inh: 6.1; Ba/F3 V617F tox: 68.2*; aSyn UTR inh: -12.5; BaF3 parental: 20.4; IEC-6 tox: 23.9*; APP 5UTR inh: 78.4*; BaF3 parental 2: 69.2*; JAK2V617F confrm: 94.0*

Results for COC(=O)/C=C/c1ccc(OC(=O)OC)c(OC(=O)OC)c1 ?
KLF5 inh: -92.0; Ba/F3 V617F tox: 29.6*; aSyn UTR inh: -36.2; BaF3 parental: 7.2; IEC-6 tox: 1.8; APP 5UTR inh: 21.8; BaF3 parental 2: 2.8; JAK2V617F confrm: 82.3*

How did Cc1ccccc1OCC(=O)Nc1nc2ccccc2[nH]1 do in these assays?
KLF5 inh: -103.7; Ba/F3 V617F tox: 0.6; aSyn UTR inh: -111.2; BaF3 parental: 3.4; IEC-6 tox: -0.2; APP 5UTR inh: -114.5

What do the screens show for `COc1ccc(CC(=O)N/N=C/c2c(C)n(C)c3ccccc23)cc1OC`?
KLF5 inh: 21.9; Ba/F3 V617F tox: 4.2; aSyn UTR inh: 38.9; BaF3 parental: 1.4; IEC-6 tox: 13.9

Results for CN(CC(=O)Nc1cccc(F)c1)C(=O)CCCn1c(=O)oc2ccccc21 ?
aSyn UTR inh: -10.6

What do the screens show for `COc1cc(/C=N/NC(=O)CC#N)ccc1Oc1nc(Cl)ncc1F`?
KLF5 inh: -21.5; aSyn UTR inh: 3.0; IEC-6 tox: -7.3

How did O=C(CSc1nnnn1-c1ccc(F)cc1)c1ccc(O)c(O)c1 do in these assays?
KLF5 inh: 5.8; Ba/F3 V617F tox: 31.6*; aSyn UTR inh: -38.7; BaF3 parental: -11.0; IEC-6 tox: 7.6; APP 5UTR inh: 15.1; BaF3 parental 2: 2.9; JAK2V617F confrm: 80.4*

What do the screens show for `CC(=O)N1CCN(c2ccc(NC(=O)c3ccc(Br)o3)cc2Cl)CC1`?
KLF5 inh: -61.6; Ba/F3 V617F tox: -1.8; aSyn UTR inh: -51.4; BaF3 parental: 1.9; IEC-6 tox: -4.3; APP 5UTR inh: -11.5

Source: PubChem BioAssay
